Results reported in PubChem BioAssay (NCI).
This is part of a sample that, as a whole, favours compounds with a hit. Of some 83,000 tested, about 20% had one in any assay.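 Step 1: grow cells in 96-well plates. Step 2: add test compound at a single concentration. Step 3: incubate 48 h. Step 4: record percent growth.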 Active and inactive are the calls of the source. Rule for the calls: active = growth percent below 10; inactive = the rest.

tested on: HL-60(TB) leukemia; test: NCI-60 one-dose screen, 48 h (100 = growth as untreated, 0 = no growth, -100 = all killed); settings: 10 µM unless noted

| Compound | growth |
| --- | --- |
| C=C1C(=O)O[C@H]2[C@H]1CC/C(COC(=O)NCCc1c[nH]c3ccccc13)=C\CC[C@@]1(C)O[C@@H]21 | -46.2% (active) |
| NC(=S)N1N=C(c2ccc(Cl)cc2)CC1c1cc2ccccc2[nH]c1=O (stereo not given) | 75.1% (inactive) |
| COc1ccc(/C=C2\Oc3cc(C)c(Cl)cc3C2=O)cc1OC | 100% (inactive) |
| COc1ccccc1-c1nc2ccc3[nH]ncc3c2c2c1CCCC2 | 89.6% (inactive) |
| COc1cc2c(cc1-c1c(C)noc1C)ncc1nc(C3CCC(F)(F)CC3)n([C@@H](C)COC(F)F)c12 | 18% (inactive) |
| CC(=O)Nc1nonc1-c1nc2ccccc2n1Cc1ccc(C(C)(C)C)cc1 | 56.8% (inactive) |
| N#Cc1c(-c2ccc(Cl)cc2)csc1NC(=O)Nc1ccc(Cl)c(C(F)(F)F)c1 | -34.2% (active) |
| CN1CCN(CCCNc2nccc(-c3c(-c4ccc(F)c(O)c4)nc4sccn34)n2)S1(=O)=O | 78.3% (inactive) |
| CC1=NNC(=O)C1CCC(=O)N/N=C(\C)c1ccc2ccccc2c1 (stereo not given) | 86.4% (inactive) |
| NC(Cc1ccc(O)c([N+](=O)[O-])c1)C(=O)O (stereo not given) | 114% (inactive) |
| O=C(CC(=O)C(F)(F)C(F)(F)C(F)(F)F)c1cc2ccccc2o1 | 99.3% (inactive) |
| N#Cc1nc(-c2ccccc2)oc1S(=O)(=O)NCC(c1ccc(Cl)cc1)N1CCCCC1 (stereo not given) | 8.18% (active) |
| CCOc1nc(-c2ccccc2)cc2c(O)c(C(=O)NCCCO)[nH]c(=O)c12 | 177% (inactive) |
| CSc1nc2c(c(=O)n1C)N=C1c3ccccc3C(=O)C1C(c1ccccc1)N2 (stereo not given) | 84.5% (inactive) |
| Cc1ccc2c(c1)O/C(=C\c1cccc(OCC(=O)c3ccccc3)c1)C2=O | 12.1% (inactive) |
| Oc1ccc(N=Nc2ccc(N=Nc3ccccc3)cc2)cc1 | 7.35% (active) |
| CC(=O)Oc1ccc(N2C(=O)C(Cl)=C(Nc3cccc(C(F)(F)F)c3)C2=O)cc1 | 96.5% (inactive) |
| O=C(/C=C/c1cccc(Cl)c1Cl)Nc1ncc(Cc2ccccc2Cl)s1 | -3.06% (active) |
| CCN1CC(CCN2CCOCC2)C(C(c2ccccc2)c2ccccc2)C1=O (stereo not given) | 113% (inactive) |
| COC(=O)[C@H](Cc1cn(C)cn1)NC(=O)[C@H](Cc1c[nH]c2ccccc12)NC(=O)Nc1cc(C(F)(F)F)cc(C(F)(F)F)c1 | -54.5% [100 µM] (active) |

| Compound | growth |
| --- | --- |
| COC(=O)Cn1c2c(c3c(OC)cccc31)C(=O)c1ccccc1-2 | 75.6% (inactive) |
| COC(=O)[C@]1(C)CCC[C@]2(C)[C@H]3C[C@@H]4[C@H]5[C@@H]6CC/C(=N\OCC/C(N)=N/O)[C@H]5[C@@]3(CC[C@H]21)CC4(C(C)C)O6 | 30.6% (inactive) |
| Cc1c(C)c2c(c(C)c1OCC(=O)O)CC[C@@](C)(CCC[C@@H](C)CCC[C@@H](C)CCCC(C)C)O2 | 1.94% [50 µM] (active) |
| O=Cc1ccc(O)c(O)c1 | 88% (inactive) |
| O=c1c2c3c(sc2nc(N/N=C/c2ccc(Br)cc2)n1Cc1ccccc1)CCCC3 | 71.2% (inactive) |
| Cc1c2ccncc2c(C)c2c1c1ccccc1n2CCCCCC(=O)O | 104% (inactive) |
| CCN(CC)c1ccc(/C=N/NC(=O)c2ccc(S(C)(=O)=O)cc2)c(O)c1 | -18.5% (active) |
| COc1ccc(C2CC(c3ccc(Nc4nc(Nc5ccc(F)cc5)nc(Nc5ccc(Cl)cc5)n4)cc3)=NN2C(C)=O)cc1 (stereo not given) | 206% (inactive) |
| Nc1ncnc2c1ccn2-c1cccc(NC(=O)c2ccc(N3CCOCC3)c(C(F)(F)F)c2)c1 | 54.1% (inactive) |
| CCOC(=O)c1c(C)nc2c(c1N)C(=O)C(=O)N2Cc1ccc(C(F)(F)F)cc1 | 43.5% (inactive) |
| Cc1cc(-c2ccccc2)cc(C)n1 | 104% (inactive) |
| CNc1ccccc1C(N)=O | 114% (inactive) |
| CCc1c(Nc2ccc(C)cc2)nc(N)[nH]c1=O | 89.6% (inactive) |
| CCCCCCCCCCCCCCCCCCOCC(COP(=O)([O-])OCC[N+](C)(C)C)OC (stereo not given) | 46.4% (inactive) |
| c1ccc(CN=C(NCc2ccccc2)NCc2ccccc2)cc1 | 49.9% (inactive) |
| COP(=O)(OC)c1nnn(-c2cccc([N+](=O)[O-])c2)c1C | 99.8% (inactive) |
| COc1ccc2cc(-c3nc4ccccc4s3)c(Cl)nc2c1OC | 91.4% (inactive) |
| NC(N)=N/N=C/CO | 102% (inactive) |
| O=C(CCl)Oc1ccc(OC(=O)CCl)cc1 | 8.83% (active) |
| COc1ccc(C(=O)O)cc1.[Ag] | -46% (active) |
